Format in all cases: functional
The subject of assay [1] is Plasmodium falciparum. Description: GSK_TCMDC: Inhibition of Plasmodium falciparum 3D7 in whole red blood cells, using parasite LDH activity as an index of growth. Test compounds present at 2uM.
Assay [2] relates to Plasmodium falciparum. Description: GSK_TCMDC: Inhibition of Plasmodium falciparum Dd2 in whole red blood cells, using parasite LDH activity as an index of growth. Test compounds present at 2uM.
The subject of the next assay is HepG2. Put plainly: GSK_TCMDC: Percent inhibition of human HepG2 cell line. Test compounds present at 10uM.

As to `COc1cccc(C=NN=c2cc(C)[nH]c3ccccc23)c1`, the results for the Inhibition in the assay on Plasmodium falciparum [1], with Plasmodium falciparum [2] and in the assay with HepG2 were 100%, 46% and 16%, respectively.
Turning to `O=C(O)C(F)(F)F.O=S(=O)(NCCN1CCCC1)c1ccc(-c2cccc(CNC3Cc4ccccc4C3)c2)s1`, the Inhibition with Plasmodium falciparum [1] is on record as 98%; in the assay with Plasmodium falciparum [2] it was 69%; with HepG2, 57%.
For `CN(C)Cc1cccc(-c2ccc(Nc3nccc(NCC(O)c4ccccc4)n3)cc2)c1` (stereo not drawn) the same measures were 100%, 77% and 75%.
As for `Cc1c(Cl)cccc1N=C(S)NN=Cc1ccccn1`, the values for the Inhibition in the assay on Plasmodium falciparum [1], with Plasmodium falciparum [2] and with HepG2 were 99%, 85% and 58%, respectively.
As for `Cc1nc(N)nc(N)c1CCCOc1ccccc1Cl`, the Inhibition in the assay on Plasmodium falciparum [1] is recorded as 98%; in the assay on Plasmodium falciparum [2], 5%; with HepG2 it was 40%.
The matching figures for `O=C(NCCCCCN1CCC(c2c[nH]c3ccccc23)C1)Nc1ccc(Cl)c(Cl)c1` (stereo not drawn): 95%, 19% and 28%.
The matching figures for `CCCC(=O)c1cnc2c(OCCCc3c[nH]cn3)cccc2c1Nc1c(C)cccc1C`: 98%, 14% and 20%.
The matching figures for `CN1CC=C(c2csc3ccc(NC(=O)Nc4ccc(-c5ccncc5)c5ccccc45)cc23)CC1`: 93%, 99% and 20%.
On to `Cl.Nc1ncc(Cc2cc(Cl)c(N)c3ncccc23)c(N)n1`, for which the results for the Inhibition with Plasmodium falciparum [1], with Plasmodium falciparum [2] and in the assay on HepG2 were 89%, 95% and 5%, respectively.
The matching figures for `CCCCc1ccc(-c2nc(NC(=O)Nc3[nH]c(-c4ccccc4)nc3C(=O)OCC)c(C(=O)OCC)[nH]2)cc1`: 95%, 26% and 0%.
For `CC(C(=O)NC1CCN(c2ccnc(Nc3ccc(F)cc3)n2)C1)c1ccc(Cl)cc1` (stereo not drawn) the same measures were 95%, 90% and 17%.

The values above are taken from ChEMBL document CHEMBL1157539, “Thousands of chemical starting points for antimalarial lead identification” (Nature, 2010).
